Results as given in PubChem BioAssay (EPA / NIEHS).
Inconclusive results are not listed. Active and inactive are the calls of the source. The calls were made as follows, unless noted: active = hit-call score of the fitted dose curve at least 0.9, where 1 is the maximum; inactive = score below 0.9.

Assays:
[1] = read-out: Interleukin-8 (IL8), CXCL8 (gene 3576); assay: BSK_3C_IL8: BioMAP Diversity Plus: 3C Assay for Interleukin-8 (IL8) Biomarker Activity (AID 2283020); details: primary human endothelial cells (HUVEC); actives raise or lower the signal
Outline: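 Using DMSO-treated wells as the baseline, bidirectional curve fitting was applied to ELISA-measured IL-8 from human umbilical vein endothelial cultures sampled 24 h after compound addition.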

[2] = read-out: Monokine induced gamma interferon (MIG), CXCL9 (gene 4283); assay: BSK_3C_MIG: BioMAP Diversity Plus: 3C Assay for Monokine induced gamma interferon (MIG) Biomarker Activity (AID 2283021); details: primary human endothelial cells (HUVEC); actives raise or lower the signal;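 as to AC50: MIG protein level measured by immunoassay in the treated endothelial cultures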
Outline: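 ELISA-measured MIG in dosed HUVEC 3C cultures at 24 h, analysed by bidirectional fitting with DMSO defining baseline activity.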

[3] = BSK_3C_SRB: Viability Assessment in the BioMAP Diversity Plus: 3C Assay (AID 2283023); details: primary human endothelial cells (HUVEC);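 also: fitted both ways against DMSO so a hit may be signal rise or drop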
Outline: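 Human umbilical vein endothelial cells in the 3C system, treated 24 h. Total protein measured by 0.1% sulforhodamine B staining after 10% TCA fixation, read at 560 nm; bidirectional fit versus DMSO.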

[4] = read-out: Matrix Metallopeptidase 1 (MMP1), MMP1 (gene 4312); assay: BSK_BE3C_MMP1: BioMAP Diversity Plus: BE3C Assay for Matrix Metallopeptidase 1 (MMP1) Biomarker Activity (AID 2283024); details: primary human bronchial epithelial cells; actives raise or lower the signal
Outline: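 In this multiplexed primary-cell system, human bronchial epithelium received chemicals for 24 h before an ELISA for MMP1. Values reflect bidirectional fits normalised to the DMSO baseline.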

[5] = BSK_3C_Vis: BioMAP Diversity Plus: 3C Assay for Morphology Visualization (AID 2283025); details: primary human endothelial cells (HUVEC);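 also: light microscopy image of cell morphology used as background control; fitted both ways so gain or loss versus DMSO counts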
Outline: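 Light-microscopy morphology readout, 24 h exposure, human primary umbilical vein endothelium; analysed relative to DMSO with bidirectional fitting.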

[6] = read-out: Pselectin, SELP (gene 6403); assay: BSK_4H_Pselectin: BioMAP Diversity Plus: 4H Assay for Pselectin Biomarker Activity (AID 2283026); details: primary human endothelial cells (HUVEC); actives raise or lower the signal
Outline: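 Bidirectional fits against DMSO gave the endpoint. Cells: primary human umbilical vein endothelium, chemical-treated for 24 h before ELISA detection of P-selectin.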

[7] = BSK_4H_SRB: Viability Assessment in the BioMAP Diversity Plus: 4H Assay (AID 2283027); details: primary human endothelial cells (HUVEC);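 also: cells exposed to compound for 24 h before staining; curves fitted both ways versus DMSO so AC50 may be loss or gain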
Outline: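 Cytotoxicity read-out in primary human endothelial cells: after 24 h compound exposure, cells were TCA-fixed (10%), stained with 0.1% SRB and absorbance taken at 560 nm. Values fitted in both directions relative to DMSO.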

[8] = BSK_BE3C_SRB: Viability Assessment in the BioMAP Diversity Plus: BE3C Assay (AID 2283028); details: primary human bronchial epithelial cells
Outline: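 Human bronchial epithelial primary cells in confluent culture, 24 h after chemical dosing; total protein by 0.1% SRB staining after 10% TCA fixation, read at 560 nm. Bidirectional fitting versus DMSO baseline.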

[9] = read-out: Thrombomodulin, THBD (gene 7056); assay: BSK_3C_Thrombomodulin: BioMAP Diversity Plus: 3C Assay for Thrombomodulin Biomarker Activity (AID 2283029); details: primary human endothelial cells (HUVEC); actives raise or lower the signal
Outline: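 In a multiplexed primary-cell system, human umbilical vein endothelium received chemical and was assayed 24 h later for thrombomodulin by ELISA. Parallel cultures were SRB-stained (0.1% SRB after 10% TCA fixation, read at 560 nm) to flag cytotoxicity.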

[10] = read-out: Urokinase-type plasminogen activator receptor (uPAR), PLAUR (gene 5329); assay: BSK_4H_uPAR: BioMAP Diversity Plus: 4H Assay for Urokinase-type plasminogen activator receptor (uPAR) Biomarker Activity (AID 2283030); details: primary human endothelial cells (HUVEC); actives raise or lower the signal
Outline: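 Human umbilical vein endothelial cells in the 4H system, 24 h after chemical dosing. Cell-surface uPAR measured by ELISA, fitted in both directions versus DMSO; cytotoxicity checked by SRB total protein in parallel cultures.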

[11] = read-out: Human Leukocyte Antigen - DR isotype (HLADR), HLA-DRA (gene 3122); assay: BSK_BE3C_HLADR: BioMAP Diversity Plus: BE3C Assay for Human Leukocyte Antigen - DR isotype (HLADR) Biomarker Activity (AID 2283032); details: primary human bronchial epithelial cells; actives raise or lower the signal
Outline: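 BioMAP BE3C format: human bronchial epithelium, 24 h compound treatment, ELISA detection of HLA-DR, with bidirectional analysis relative to DMSO.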

[12] = read-out: Vascular cell adhesion molecule 1 (VCAM1), VCAM1 (gene 7412); assay: BSK_4H_VCAM1: BioMAP Diversity Plus: 4H Assay for Vascular cell adhesion molecule 1 (VCAM1) Biomarker Activity (AID 2283033); details: primary human endothelial cells (HUVEC); actives raise or lower the signal
Outline: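 In this human endothelial (HUVEC) system, biomarker ELISA was run 24 h after compound addition, and total protein in parallel wells was assessed by SRB at 560 nm; DMSO served as negative control.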

[13] = read-out: Interferon-gamma inducible Protein 10 (IP10), CXCL10 (gene 3627); assay: BSK_BE3C_IP10: BioMAP Diversity Plus: BE3C Assay for Interferon-gamma inducible Protein 10 (IP10) Biomarker Activity (AID 2283034); details: primary human bronchial epithelial cells; actives raise or lower the signal
Outline: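 BE3C cells (human bronchial epithelial, primary); 24 h exposure; ELISA for IP-10; DMSO-referenced bidirectional fit.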

[14] = read-out: Monokine induced gamma interferon (MIG), CXCL9 (gene 4283); assay: BSK_BE3C_MIG: BioMAP Diversity Plus: BE3C Assay for Monokine induced gamma interferon (MIG) Biomarker Activity (AID 2283035); details: primary human bronchial epithelial cells; actives raise or lower the signal;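 also: MIG protein measured by ELISA in BE3C cultures after 24 h of dosing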
Outline: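 ELISA quantified MIG after 24 h exposure of primary bronchial epithelial cultures, analysed in both directions relative to DMSO. Cytotoxicity tracked in parallel cultures by sulforhodamine B staining.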

[15] = read-out: Transforming growth factor beta 1 (TGFb1), TGFB1 (gene 7040); assay: BSK_BE3C_TGFb1: BioMAP Diversity Plus: BE3C Assay for Transforming growth factor beta 1 (TGFb1) Biomarker Activity (AID 2283036); details: primary human bronchial epithelial cells; actives raise or lower the signal
Outline: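 TGF-b1 measured via ELISA, 24 h after chemical dosing of human bronchial epithelial cells (BE3C). Overt cytotoxicity assessed in parallel by SRB (0.1%, TCA-fixed, 560 nm); analysis bidirectional relative to DMSO.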

[16] = read-out: Plasminogen activator inhibitor-1 (PAI1), SERPINE1 (gene 5054); assay: BSK_BE3C_PAI1: BioMAP Diversity Plus: BE3C Assay for Plasminogen activator inhibitor-1 (PAI1) Biomarker Activity (AID 2283037); details: primary human bronchial epithelial cells; actives raise or lower the signal
Outline: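 In this multiplexed primary-cell system, bronchial epithelial cells receive test chemical and are sampled at 24 h. PAI-1 is read by ELISA, with DMSO serving as negative control for bidirectional fitting.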

[17] = read-out: urokinase plasminogen activator (uPA), PLAU (gene 5328); assay: BSK_BE3C_uPA: BioMAP Diversity Plus: BE3C Assay for urokinase plasminogen activator (uPA) Biomarker Activity (AID 2283038); details: primary human bronchial epithelial cells; actives raise or lower the signal
Outline: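 Primary human bronchial epithelial cells, uPA measured by ELISA 24 h after dosing. Bidirectional change relative to DMSO; cytotoxicity checked in parallel cultures by sulforhodamine B total-protein staining.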

[18] = biological target: human Vitamin D Receptor (VDR), VDR (gene 7421) (UniProt P11473); assay: ATG_VDR_TRANS: Attagene TRANS-FACTORIAL HepG2 Assay for human Vitamin D Receptor (VDR) (AID 2283022; active = hit-call score of the fitted dose curve at least 0.9, where 1 is the maximum)
Chain of human Vitamin D Receptor (VDR), VDR (gene 7421) (P11473 whole entry, looked up, the tested form may be a part): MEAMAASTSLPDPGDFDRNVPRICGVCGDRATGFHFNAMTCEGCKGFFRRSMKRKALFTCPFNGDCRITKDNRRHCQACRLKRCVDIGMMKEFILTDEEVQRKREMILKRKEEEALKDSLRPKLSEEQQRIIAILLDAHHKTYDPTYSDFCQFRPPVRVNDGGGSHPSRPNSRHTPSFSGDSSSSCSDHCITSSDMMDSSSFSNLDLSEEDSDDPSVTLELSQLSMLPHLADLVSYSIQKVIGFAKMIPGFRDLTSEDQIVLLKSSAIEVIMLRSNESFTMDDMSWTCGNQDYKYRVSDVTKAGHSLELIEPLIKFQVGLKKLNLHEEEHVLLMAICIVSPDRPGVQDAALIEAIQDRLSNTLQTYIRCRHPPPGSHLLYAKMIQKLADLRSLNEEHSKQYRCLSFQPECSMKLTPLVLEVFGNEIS
Outline: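 HepG2 cells were transiently transfected with GAL4-UAS reporter units and a chimeric VDR-Gal4 construct, then dosed for 24 hours. Reporter mRNA was quantified by RT-PCR, fluorescent labeling, HpaI digestion and capillary electrophoresis; gain of signal analysed vs DMSO.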

Measured: AC50

c1ccc(Sc2ccccc2)cc1
active: [1] 20 µM | [3] 32.3 µM | [4] 0.016 µM | [5] 37.8 µM | [6] 29.6 µM | [7] 31.1 µM | [9] 20 µM | [10] 32.7 µM | [11] 29.9 µM | [12] 31.3 µM | [13] 30.1 µM | [15] 20 µM | [16] 28.1 µM | [17] 25.6 µM
inactive: [2] | [8] | [14]

C=C1CC/C=C(\C)CC[C@@H]2[C@@H]1CC2(C)C
active: [1] 30.6 µM | [2] 36.6 µM | [3] 29.8 µM | [4] 20 µM | [5] 14.5 µM | [6] 29.1 µM | [7] 31.9 µM | [10] 33.2 µM | [12] 29.8 µM | [13] 28.6 µM
inactive: [18] | [8] | [9] | [11] | [14] | [15] | [16] | [17]
